The values below come from PubChem BioAssay (NCI).

Each structure is given as a SMILES string. Compounds without any hit were thinned out: in the full panel of roughly 83,000, 20% have a hit.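 Activity criterion: percent growth below 10, measured after cells in 96-well plates were exposed to a single compound concentration for 48 hours.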 A number with no mark means an inactive call. Active and inactive are the calls of the source.

Some test systems named below: NCI-H23 lung; NCI-H226 lung; NCI-H322M lung; HOP-62 NSCLC; NCI-H460 lung; HOP-92 NSCLC; NCI-H522 lung; A549/ATCC NSCLC; 786-0 renal; COLO 205 colon; DU-145 prostate; K-562 leukemia; MALME-3M melanoma; MDA-MB-231 breast; RXF 393 renal; SF-268 CNS; SF-295 CNS; SF-539 CNS; UACC-257 melanoma; M14 melanoma.
Common to all, as to assay: NCI-60 one-dose screen, 48 h (100 = growth as untreated, 0 = no growth, -100 = all killed)
Holding throughout (conditions): 10 µM unless noted

As for `Cc1ccc(C(F)(F)F)cc1N1CCN(C(=O)[C@H]2C[C@H]2c2ccc(C(F)(F)F)nc2)CC1`, the growth was 95.5% with NCI-H23 lung; 84.3% in the assay with NCI-H226 lung; 99.1% in the assay on NCI-H322M lung; 97.7% in the assay with HOP-62 NSCLC; 106% in the assay on NCI-H460 lung; 60.5% in the assay with HOP-92 NSCLC. Moreover, the growth is 72% in the assay with NCI-H522 lung; 81.5% with A549/ATCC NSCLC; 93% in the assay on 786-0 renal; 91.6% in the assay on COLO 205 colon; 105% in the assay with DU-145 prostate; 78.1% with K-562 leukemia. The growth in the assay on MALME-3M melanoma is 94%; in the assay with MDA-MB-231 breast it was 91.3%; with RXF 393 renal it was 92.8%; with SF-268 CNS, 91.3%; with SF-295 CNS it was 94.7%; with SF-539 CNS it was 88.6%. For the same molecule, the results for the growth in the assay on UACC-257 melanoma and in the assay on M14 melanoma were 92.7% and 97.5%, respectively.
Regarding `O=C(CNc1ncco1)Nc1ccc(S(=O)(=O)c2ccc(NC(=O)CNc3ncco3)cc2)cc1`, the growth was 4.33% (active) in the assay on NCI-H23 lung; -17.7% (active) in the assay on NCI-H226 lung; 75.2% with NCI-H322M lung; 32.7% with HOP-62 NSCLC; -60.4% (active) with NCI-H460 lung; 81% in the assay with HOP-92 NSCLC. Also, the growth with NCI-H522 lung was -96.9% (active); in the assay with A549/ATCC NSCLC, 6.88% (active); in the assay with 786-0 renal it was 20.9%; in the assay on COLO 205 colon, -59.9% (active); with DU-145 prostate, 115%; in the assay with K-562 leukemia it was -6% (active). Also, the growth is -38.8% (active) with MALME-3M melanoma; 14.6% with MDA-MB-231 breast; -38.6% (active) in the assay with RXF 393 renal; 99.1% with SF-268 CNS; 49.7% with SF-295 CNS; -15.4% (active) in the assay on SF-539 CNS. The results for the growth with UACC-257 melanoma and in the assay with M14 melanoma were 10.3% and -28.8% (active), respectively.
As to `CCCS(=O)(=O)Nc1cccc(Nc2ncnc3cc(NC(=O)CCl)ccc23)c1Cl`, the growth is -52.2% (active) in the assay on NCI-H23 lung; -18.3% (active) with NCI-H226 lung; 3.52% (active) in the assay on NCI-H322M lung; -77.3% (active) in the assay with HOP-62 NSCLC; -41.1% (active) in the assay with NCI-H460 lung; -85.9% (active) in the assay with HOP-92 NSCLC. Further, the growth is -60% (active) with NCI-H522 lung; -5.2% (active) in the assay with A549/ATCC NSCLC; -88.2% (active) in the assay with 786-0 renal; -68.9% (active) in the assay with COLO 205 colon; -92.8% (active) in the assay with DU-145 prostate; 0% (active) with K-562 leukemia. Also, the growth in the assay on MALME-3M melanoma is -79.2% (active); with MDA-MB-231 breast, -72.5% (active); with RXF 393 renal it was -87.3% (active); in the assay with SF-268 CNS, -55.9% (active); in the assay on SF-295 CNS it was -80.5% (active); in the assay with SF-539 CNS it was -85% (active). Further, the growth was 10.3% with UACC-257 melanoma and -43.5% (active) in the assay on M14 melanoma.
In the case of `Cc1ccccc1NC(=O)c1sc2nc3c(cc2c1N)CCCC3`, the growth with NCI-H23 lung is 47.2%; in the assay with NCI-H226 lung, 63.4%; in the assay on NCI-H322M lung it was 51.1%; with HOP-62 NSCLC, 27.4%; with NCI-H460 lung, 11%; with HOP-92 NSCLC, 17.3%. Besides, the growth was 11.1% in the assay on NCI-H522 lung; 34.3% with A549/ATCC NSCLC; 33.7% with 786-0 renal; 15.5% in the assay on COLO 205 colon; 25.2% in the assay on DU-145 prostate; 17.6% with K-562 leukemia. The growth was 53.9% in the assay on MALME-3M melanoma; 52.5% in the assay with MDA-MB-231 breast; 14.2% in the assay on RXF 393 renal; 49.6% in the assay on SF-268 CNS; 16.4% with SF-295 CNS; 8.72% (active) with SF-539 CNS. Moreover, the results for the growth with UACC-257 melanoma and in the assay with M14 melanoma were 40.7% and 27%, respectively.
As for `CC(CN)[C@@H]1CC[C@]2(CO)CC[C@]3(C)[C@H](CC[C@@H]4[C@@]5(C)CCC(NCCO)C(C)(C)[C@@H]5CC[C@]43C)[C@@H]12` (stereo not given in full), the growth with NCI-H23 lung is 89.6%; with NCI-H226 lung, 95.8%; in the assay on NCI-H322M lung, 86.8%; in the assay with HOP-62 NSCLC it was 86.6%; in the assay with NCI-H460 lung it was 4.46% (active); with HOP-92 NSCLC it was 61.6%. In addition, the growth in the assay on NCI-H522 lung was 59.3%; in the assay with A549/ATCC NSCLC, 59.2%; in the assay on 786-0 renal, 59.2%; with COLO 205 colon, 67.5%; in the assay on DU-145 prostate it was 63.5%; with K-562 leukemia it was -49.4% (active). Also, the growth in the assay with MALME-3M melanoma was -35.5% (active); with MDA-MB-231 breast it was 13.6%; with RXF 393 renal it was 58.6%; in the assay on SF-268 CNS it was 60.6%; in the assay with SF-295 CNS, 70.9%; with SF-539 CNS it was 65.8%. Further, the values for the growth in the assay on UACC-257 melanoma and in the assay on M14 melanoma were 84.9% and -2.37% (active), respectively.
As for `CC1=C([Se]CC(OC(=O)[C@@H](CO)NC(=O)OC(C)(C)C)C(=O)NCCCCCC(=O)OCc2ccccc2)C(=O)c2ccccc2C1=O` (stereo not given in full), the growth with NCI-H23 lung is -77.8% (active); in the assay with NCI-H226 lung, -85.4% (active); in the assay with NCI-H322M lung, -74% (active); with HOP-62 NSCLC, -100% (active); in the assay on NCI-H460 lung, -4.97% (active); in the assay on HOP-92 NSCLC, -75.3% (active). Also, the growth in the assay on NCI-H522 lung is -94.6% (active); with A549/ATCC NSCLC it was -24% (active); in the assay on 786-0 renal, -97.3% (active); with COLO 205 colon it was 10.2%; with DU-145 prostate, -54.6% (active); with K-562 leukemia, -4.48% (active). In addition, the growth in the assay with MALME-3M melanoma is -68.1% (active); with MDA-MB-231 breast, -54.4% (active); with RXF 393 renal, -99.4% (active); in the assay with SF-268 CNS it was -2.71% (active); with SF-295 CNS, -38.4% (active); with SF-539 CNS, -92.6% (active). Besides, the results for the growth with UACC-257 melanoma and with M14 melanoma were -94% (active) and -95% (active), respectively.
In the case of `COc1cccc(-c2nn(-c3ccccc3)cc2-c2ccnc(-c3cccnc3)c2)c1`, the growth in the assay with NCI-H23 lung was 86.5%; in the assay on NCI-H226 lung it was 95%; in the assay on NCI-H322M lung, 109%; with HOP-62 NSCLC it was 97.4%; with NCI-H460 lung, 92%; in the assay with HOP-92 NSCLC, 95%. Also, the growth in the assay on NCI-H522 lung is 86.9%; with A549/ATCC NSCLC it was 96.4%; in the assay on 786-0 renal, 98.1%; in the assay on COLO 205 colon, 94.3%; in the assay with DU-145 prostate, 104%; in the assay with K-562 leukemia, 81.2%. For the same molecule, the growth in the assay with MALME-3M melanoma is 83%; with MDA-MB-231 breast it was 86.8%; in the assay with RXF 393 renal it was 107%; with SF-268 CNS it was 94.9%; with SF-295 CNS, 89.2%; in the assay on SF-539 CNS it was 90.1%. In addition, the values for the growth in the assay on UACC-257 melanoma and in the assay with M14 melanoma were 117% and 92.8%, respectively.
